Compound activity deposited in PubChem by several laboratories.
RAM network inh – inhibitors of the yeast RAM network, primary screen, dse1pr::URA3 reporter, 5-FOA selection. 190,000 compounds, 1.8% hits. inhibition, % at 50 µM. S. cerevisiae dse1pr::URA3 reporter, 5-FOA growth OD615, 2 d; analog-sensitive cbk1-as2 kinase mutant strain;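 active = inhibition above a set limit, 3 SD over mean compound inhibition, cut at about 8.4% in these data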;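 note: 0% = DMSO-only wells with no growth and 100% = 10 µM 1-NA-PP1 full growth; inhibition rescues growth on 5-FOA so higher OD means more RAM inhibition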
WT yeast gro inh – growth inhibition of WT strain, primary screen, mitochondrial fusion inhibitor project, WT and mutant strains, chemical genetic | mitochondrial fusion phenotypic screen | AID 1362, 2008 | inhibition, % at 10 µM | 190,000 compounds, 2.1% hits; in the data active = inhibition above about 58%; tested in S. cerevisiae
CHOP inh – inhibitors of CHOP promoter induction, primary screen, cell-based, unfolded protein response, luciferase reporter; 220,000 compounds, 3.8% hits; AID 2732, 2010; inhibition, % at 10 µM; CHO-K1 CHOP-promoter luciferase, tunicamycin-induced, 15-18 h;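 active = compounds that reduced the stress-induced luciferase reporter signal by more than about 70% of percent inhibition, limit read from the data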;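 note: 0% = tunicamycin plus vehicle and 100% = wells without tunicamycin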
L major viab – Leishmania major promastigote growth inhibition, primary screen | Leishmania major promastigotes, resazurin fluorescence viability | inhibition, % at 10 µM | 200,000 compounds, 9% hits; in the data active = inhibition above about 50%;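 note: promastigotes grown with compound for 44 hours at 28 °C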
* marks the source's active call; other numbers are inactive results. Shown are actives, neighbours in structure and some others; about 13% of the full set was active somewhere.

Results for Clc1cccc(CN2CCN(Cc3nc(CCc4ccccc4)no3)CC2)c1 ?
RAM network inh: 0.4; WT yeast gro inh: 3.7; CHOP inh: 13.5; L major viab: 63.9*

How did Cc1ccc(S(=O)(=O)CCSc2n[nH]c(=O)n2-c2ccc3c(c2)OCCO3)cc1 do in these assays?
CHOP inh: -3.8

What do the screens show for `Cc1nnc(SCC(=O)NNC(=O)c2ccccc2)n1-c1ccccc1`?
RAM network inh: -0.4; WT yeast gro inh: 5.6; CHOP inh: 7.1; L major viab: 66.2*

How did CCOc1ccc(C(=O)NCC(=O)Nc2ccc(N3CCOCC3)cc2)cc1OCC do in these assays?
RAM network inh: -0.4; WT yeast gro inh: -1.4; CHOP inh: -6.0; L major viab: -0.3

Results for Cc1cc(CNC(=O)C(C)Cc2ccccc2)nn1C (stereo not given) ?
RAM network inh: 2.6; WT yeast gro inh: 17.5; CHOP inh: 7.4; L major viab: -1.7

How did N[C@@H](CO)c1nnc([C@H](CC(=O)O)NC(=O)C2CCNCC2)o1 do in these assays?
RAM network inh: 0.3; WT yeast gro inh: 2.9; CHOP inh: -2.7; L major viab: -1.8

How did CC(C)CCNCC(O)CON=C1c2ccccc2-c2ccccc21 (stereo not given) do in these assays?
RAM network inh: -1.4; WT yeast gro inh: 41.2; CHOP inh: 1.6; L major viab: 88.4*

How did Cc1[nH]n(-c2nc(-c3ccc(Cl)cc3)cs2)c(=O)c1N=Nc1ccc(O)cc1 do in these assays?
RAM network inh: 9.8*; WT yeast gro inh: 18.2; CHOP inh: 58.5; L major viab: 71.5*

Results for Cc1cccc(N=C2NN=C(c3ccc4c(c3)OCCO4)CS2)c1 ?
RAM network inh: 0.8; WT yeast gro inh: 4.2; CHOP inh: 40.4; L major viab: -5.6

How did O=C(COc1cccnc1[N+](=O)[O-])NCCc1ccccc1 do in these assays?
RAM network inh: 1.2; WT yeast gro inh: -4.3; CHOP inh: 3.5; L major viab: -6.2

What do the screens show for `Clc1cccc(Nc2ncnc3c2cnn3-c2ccccc2)c1`?
RAM network inh: 2.9; WT yeast gro inh: -0.1; CHOP inh: 98.8*

What do the screens show for `O=C(NCCN1C(=O)S/C(=C\c2ccc(F)cc2)C1=O)c1cccc(S(=O)(=O)N2CCOCC2)c1`?
RAM network inh: 3.0; WT yeast gro inh: -16.0; CHOP inh: 32.8; L major viab: 34.5

What do the screens show for `CCOC(=O)CSc1n[nH]c(-c2cccnc2)n1`?
RAM network inh: 0.6; WT yeast gro inh: 95.3*; CHOP inh: 6.0; L major viab: -6.3

How did O=C(CCCN1CCOCC1)c1ccc2c(c1)OCCO2 do in these assays?
RAM network inh: 0.2; WT yeast gro inh: 9.8; CHOP inh: 11.6; L major viab: 89.5*

How did COc1ccc2c(C)cc(SCC(=O)Nc3ccc(Cl)cn3)nc2c1 do in these assays?
RAM network inh: 4.9; WT yeast gro inh: -4.4; CHOP inh: 48.9; L major viab: 58.6*

Results for CC(/C=N/NC(=O)c1cnccn1)=C\c1ccco1 ?
CHOP inh: -3.8

What do the screens show for `CN(C(=O)COC(=O)CNC(=O)c1ccccc1Cl)c1ccccc1`?
RAM network inh: 1.6; WT yeast gro inh: 1.5; CHOP inh: 3.2; L major viab: -3.4

What do the screens show for `COc1cccc(C(=O)N/N=C(/c2ccccc2)c2ccccn2)c1`?
RAM network inh: 1.4; WT yeast gro inh: 65.7*; CHOP inh: 64.9; L major viab: 99.9*

Results for O=C(NNC1=Nc2cccc3cccc1c23)c1ccccc1Br ?
RAM network inh: 5.2; WT yeast gro inh: 11.0; CHOP inh: 89.9*; L major viab: 52.7*

What do the screens show for `Cc1ccc(C2=NN(C(=O)CCC(=O)O)C(c3cccs3)C2)cc1` (stereo not given)?
CHOP inh: -24.9

Results for COc1cc(C(=O)N/N=C(\c2ccccc2)c2ccccn2)cc(OC)c1OC ?
RAM network inh: 1.6; WT yeast gro inh: 3.2; CHOP inh: 52.6; L major viab: 99.5*

How did Cn1nc([N+](=O)[O-])nc1Sc1nnnn1-c1ccc(C(=O)O)cc1 do in these assays?
RAM network inh: 0.4; WT yeast gro inh: -10.3; CHOP inh: -13.8; L major viab: 2.4

How did FC(F)(F)c1ccc(C2[C@H]3CN(CC4CCCCC4)[C@H](c4ccccc4)C34CC2(c2cccnc2)C4)cc1 (stereo not given in full) do in these assays?
CHOP inh: 8.4
